Results reported in PubChem BioAssay.
Activity calls are given as the source filed them.

How the values were obtained:
[1] = biological target: Albumin (Bos taurus) (UniProt P02769); test: compounds binding labelled BSA control protein – biochemical, small-molecule microarray, Alexa647 label, 635/667 nm fluorescence, artefact control for SMM control protein annotation, profiling panel (AID 1118); details: BSA-A647 binding, fluorescence 635 nm, higher = more signal;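 note: score merges 667 nm emission intensity and signal-to-noise per printed compound spot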
Chain of Albumin (Bos taurus) (P02769 whole entry, looked up): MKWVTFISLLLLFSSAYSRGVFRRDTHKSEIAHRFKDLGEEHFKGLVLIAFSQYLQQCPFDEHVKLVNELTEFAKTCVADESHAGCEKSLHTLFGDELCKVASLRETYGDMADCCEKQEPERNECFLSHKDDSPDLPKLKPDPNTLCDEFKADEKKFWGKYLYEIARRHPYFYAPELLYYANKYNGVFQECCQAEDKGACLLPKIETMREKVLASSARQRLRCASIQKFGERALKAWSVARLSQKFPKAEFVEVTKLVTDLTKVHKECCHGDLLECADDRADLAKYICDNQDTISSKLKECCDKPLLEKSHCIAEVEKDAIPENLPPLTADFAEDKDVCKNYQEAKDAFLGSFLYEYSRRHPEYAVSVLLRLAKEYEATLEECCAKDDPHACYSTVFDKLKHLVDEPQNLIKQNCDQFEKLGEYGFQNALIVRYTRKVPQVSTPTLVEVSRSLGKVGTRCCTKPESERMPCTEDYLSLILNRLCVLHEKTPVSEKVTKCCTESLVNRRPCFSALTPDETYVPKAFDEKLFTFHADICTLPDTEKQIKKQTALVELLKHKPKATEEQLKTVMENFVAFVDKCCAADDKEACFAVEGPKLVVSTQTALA

[2] = probe aXIP binding to arrayed compounds – biochemical, NeuroSMM set, 635/667 nm fluorescence, primary screen (AID 1119); details: small-molecule microarray, higher = more signal, called active from +8 up or from −8 down;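 note: probe is the protein aXip251-270 applied at 1 µg/mL to compound-printed slides; binding of probe to printed compounds measured as 667 nm fluorescence plus signal to noise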
[3] = probe aNOTCH3 binding on compound microarray – biochemical, small-molecule microarray, 635/667 nm fluorescence, primary screen (AID 1120); details: higher = more signal;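 note: probe is a biotin-tagged antibody raised against NOTCH3 rather than NOTCH3 protein; score merges spot fluorescence near 667 nm with spot signal to noise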
[4] = probe aNOTCH2 binding on compound microarray – biochemical, small-molecule microarray, 635/667 nm fluorescence, primary screen (AID 1121); details: higher = more signal;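 note: score merges feature fluorescence read at 667 nm with its signal to noise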
[5] = biological target: Carbonic anhydrase 2 (Homo sapiens) (UniProt P00918); test: compounds binding carbonic anhydrase 2 – biochemical, small-molecule microarray, Alexa647-labelled CAII, profiling panel (AID 1122); details: CAII-A647 binding fluorescence, higher = more signal
[6] = COS7 lysate on small-molecule microarray, probe aHis, 635 nm (AID 1123); details: COS7 cell lysate, fluorescence, higher = more signal;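 note: z-score combines 667nm fluorescence intensity with signal-to-noise per printed compound spot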
[7] = probe aLAP1 signal on lysate-treated microarray – cell lysate, small-molecule microarray, COS7 lysate, primary screen (AID 1124); details: probe aLAP1, fluorescence, higher = more signal;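 note: lysate comes from COS7 cells expressing LAP1 and is applied at 0.3 µg/mL; score merges spot fluorescence near 667 nm with signal-to-noise over triplicate slides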
[8] = system: Sam68 (KHDRBS1); test: compounds binding KHDRBS1 protein – biochemical, small-molecule microarray, 635 nm fluorescence, primary screen (AID 1125); details: higher = more signal;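 note: score merges 667 nm channel intensity with signal to noise over triplicate slides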
[9] = system: Chordin-like protein 2 (CHRDL2); test: compounds binding chordin-like 2 – biochemical, small-molecule microarray, 635 nm fluorescence, primary screen (AID 1126); details: fluorescence 635 nm, higher = more signal;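 note: printed compound slides probed with Chrdl2 protein at 4 µg/mL for 1 h at 4 C; score merges 667 nm emission intensity with signal to noise over three replicate slides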
[10] = biological target: Concanavalin-A (Canavalia ensiformis) (UniProt P02866); test: compounds binding concanavalin A lectin – biochemical, small-molecule microarray, Alexa647 label, 635 nm, artefact control for SMM control protein annotation, primary screen (AID 1127); details: ConA-A647 binding fluorescence, higher = more signal;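 note: z combines 667 nm emission intensity with signal-to-noise across three replicate slides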
Chain of Concanavalin-A (Canavalia ensiformis) (P02866 whole entry, looked up): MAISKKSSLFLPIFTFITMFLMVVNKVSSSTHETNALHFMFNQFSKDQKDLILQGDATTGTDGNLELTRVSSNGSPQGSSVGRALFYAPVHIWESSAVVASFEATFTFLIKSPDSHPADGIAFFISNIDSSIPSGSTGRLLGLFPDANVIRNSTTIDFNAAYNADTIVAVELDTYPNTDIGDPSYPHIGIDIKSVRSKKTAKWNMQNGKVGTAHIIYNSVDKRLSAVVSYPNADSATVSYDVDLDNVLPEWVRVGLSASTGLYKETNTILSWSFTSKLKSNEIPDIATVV

[11] = compounds binding Alexa647 anti-His antibody – biochemical, small-molecule microarray, 635 nm fluorescence, artefact control for SMM control protein annotation, primary screen (AID 1128); details: higher = more signal;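 note: score merges feature fluorescence with signal-to-noise for each printed compound spot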
[12] = system: Human papillomavirus type 1a E7 protein (residues 1-88); test: HPV1a E7 small-molecule binders, primary screen, biochemical, small-molecule microarray, residues 1-88, 635 nm (AID 1129); details: small-molecule microarray binding, fluorescence 635 nm; higher = more signal
[13] = biological target: Focal adhesion kinase 1 (Homo sapiens) (UniProt Q05397); test: PTK2 protein binding on printed compound slides – biochemical, small-molecule microarray, 635/667 nm fluorescence, BSA, DTT, primary screen (AID 1130); details: 635 nm fluorescence, higher = more signal;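 note: composite of spot emission at 667 nm and signal to noise over triplicate slides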
Chain of Focal adhesion kinase 1 (Homo sapiens) (Q05397 whole entry, looked up): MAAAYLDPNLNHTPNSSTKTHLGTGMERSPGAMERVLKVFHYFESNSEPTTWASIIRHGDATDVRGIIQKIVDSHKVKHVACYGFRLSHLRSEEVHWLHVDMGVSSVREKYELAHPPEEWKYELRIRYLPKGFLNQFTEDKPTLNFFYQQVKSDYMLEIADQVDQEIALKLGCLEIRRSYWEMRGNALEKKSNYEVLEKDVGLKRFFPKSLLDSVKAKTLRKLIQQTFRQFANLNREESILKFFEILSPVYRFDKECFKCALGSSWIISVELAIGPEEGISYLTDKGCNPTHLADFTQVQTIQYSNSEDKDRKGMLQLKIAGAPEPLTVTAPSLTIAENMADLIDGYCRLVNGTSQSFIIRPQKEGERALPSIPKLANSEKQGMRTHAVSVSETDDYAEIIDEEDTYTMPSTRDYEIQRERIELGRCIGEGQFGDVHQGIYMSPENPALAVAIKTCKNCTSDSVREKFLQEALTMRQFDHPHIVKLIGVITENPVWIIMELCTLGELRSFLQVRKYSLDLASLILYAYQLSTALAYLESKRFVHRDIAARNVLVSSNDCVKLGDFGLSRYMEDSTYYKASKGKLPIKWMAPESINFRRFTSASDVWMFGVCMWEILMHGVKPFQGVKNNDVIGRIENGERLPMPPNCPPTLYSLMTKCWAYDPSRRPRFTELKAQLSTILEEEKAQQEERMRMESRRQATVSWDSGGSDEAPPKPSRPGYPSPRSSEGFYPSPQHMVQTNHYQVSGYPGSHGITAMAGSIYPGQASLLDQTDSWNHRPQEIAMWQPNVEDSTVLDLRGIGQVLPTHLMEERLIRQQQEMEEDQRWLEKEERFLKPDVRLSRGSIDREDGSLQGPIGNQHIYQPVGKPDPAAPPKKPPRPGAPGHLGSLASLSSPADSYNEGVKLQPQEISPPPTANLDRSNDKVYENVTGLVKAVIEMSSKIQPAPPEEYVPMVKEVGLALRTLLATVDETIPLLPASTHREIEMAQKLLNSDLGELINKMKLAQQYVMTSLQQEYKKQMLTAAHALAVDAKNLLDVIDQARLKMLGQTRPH

[14] = system: Fibrinogen (Alexa647-labelled); test: Alexa647-fibrinogen binding to printed small molecules – biochemical, small-molecule microarray, 635/667 nm fluorescence, artefact control for SMM control-protein annotation, profiling panel (AID 1131); details: fibrinogen-A647 binding fluorescence, higher = more signal;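 note: z-score merges 667 nm fluorescence with per-spot signal-to-noise over triplicate slides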
[15] = biological target: Follistatin (Homo sapiens) (UniProt P19883); test: FST protein binding to printed compounds – biochemical, small-molecule microarray, 635/667 nm fluorescence, primary screen (AID 1132); details: 635 nm fluorescence, higher = more signal
Chain of Follistatin (Homo sapiens) (P19883 whole entry, looked up): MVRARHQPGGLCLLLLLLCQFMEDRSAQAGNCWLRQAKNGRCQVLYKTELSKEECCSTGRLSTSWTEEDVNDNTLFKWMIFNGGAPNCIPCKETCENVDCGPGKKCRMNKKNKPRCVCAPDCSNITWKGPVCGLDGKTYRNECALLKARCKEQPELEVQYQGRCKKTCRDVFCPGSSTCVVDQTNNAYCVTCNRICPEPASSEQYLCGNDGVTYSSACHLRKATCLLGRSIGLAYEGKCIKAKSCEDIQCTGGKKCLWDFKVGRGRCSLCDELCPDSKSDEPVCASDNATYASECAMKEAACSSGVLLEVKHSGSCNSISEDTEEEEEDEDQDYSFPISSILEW

[16] = biological target: Fibroblast growth factor 2 (Homo sapiens) (UniProt P09038); test: basic fibroblast growth factor binding to printed compounds – biochemical, small-molecule microarray, 635/667 nm fluorescence, primary screen (AID 1133); details: FGF2, fluorescence 635/667, higher = more signal
Chain of Fibroblast growth factor 2 (Homo sapiens) (P09038 whole entry, looked up): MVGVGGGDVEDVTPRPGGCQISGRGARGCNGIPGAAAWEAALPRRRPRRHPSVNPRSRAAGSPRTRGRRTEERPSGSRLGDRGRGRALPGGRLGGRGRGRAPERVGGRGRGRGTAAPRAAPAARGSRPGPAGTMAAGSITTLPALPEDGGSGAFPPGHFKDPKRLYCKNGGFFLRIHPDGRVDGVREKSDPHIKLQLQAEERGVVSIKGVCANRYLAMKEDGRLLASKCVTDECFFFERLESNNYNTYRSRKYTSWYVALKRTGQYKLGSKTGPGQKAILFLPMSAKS

[17] = JC-1 mitochondrial potential readout, lung cancer cells – cell-based, A549, JC-1 fluorescence, basal, 24 h, 100 nL, profiling panel (AID 1138); details: higher = more signal;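 note: A549 lung adenocarcinoma cells under basal conditions with no added stimulus; test concentration not given here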
[18] = system: Lefty1; test: Lefty1 protein binding to printed compounds – biochemical, small-molecule microarray, 635/667 nm fluorescence, primary screen (AID 1139); details: fluorescence 635/667, higher = more signal
[19] = system: wheat germ agglutinin (Triticum aestivum), Alexa647-labelled; test: Alexa647-WGA lectin binding to printed small molecules – biochemical, small-molecule microarray, 635/667 nm fluorescence, artefact control for SMM control-protein annotation, profiling panel (AID 1140); details: WGA-A647 binding, 635 nm fluorescence, higher = more signal;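 note: score merges 667 nm feature emission with signal to noise over triplicate slides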
[20] = biological target: Luciferin 4-monooxygenase (Photinus pyralis) (UniProt P08659); test: inhibition of purified Photinus pyralis luciferase – biochemical, luminescence, purified enzyme, 2006 set, primary screen (AID 1141); details: purified firefly luciferase, SteadyGlo luminescence, 30 min; higher = more signal, called active from +8 up or from −8 down;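 note: cell-free assay with purified firefly luciferase at 100 ng per well in PBS; test concentration not given here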
Chain of Luciferin 4-monooxygenase (Photinus pyralis) (P08659 whole entry, looked up): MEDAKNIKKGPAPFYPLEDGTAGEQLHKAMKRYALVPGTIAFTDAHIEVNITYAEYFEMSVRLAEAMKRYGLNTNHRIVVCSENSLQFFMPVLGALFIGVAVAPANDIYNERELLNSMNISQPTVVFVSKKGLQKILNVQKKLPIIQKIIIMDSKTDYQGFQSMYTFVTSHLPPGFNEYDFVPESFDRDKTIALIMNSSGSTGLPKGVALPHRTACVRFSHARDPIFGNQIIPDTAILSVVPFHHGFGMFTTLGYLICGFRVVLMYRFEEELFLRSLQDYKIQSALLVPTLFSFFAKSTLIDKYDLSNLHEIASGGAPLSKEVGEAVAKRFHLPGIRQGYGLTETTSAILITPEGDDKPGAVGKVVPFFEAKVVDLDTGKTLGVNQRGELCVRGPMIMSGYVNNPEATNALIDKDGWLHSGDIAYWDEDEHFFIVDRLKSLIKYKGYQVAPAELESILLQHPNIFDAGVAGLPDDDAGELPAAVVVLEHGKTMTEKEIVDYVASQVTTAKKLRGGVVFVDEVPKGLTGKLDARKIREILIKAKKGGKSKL

| SMILES | composite z-score [1] | composite Z-score [2] | composite z-score [3] | composite z-score [4] | composite z-score [5] | composite z-score [6] | composite z-score [7] | composite z-score [8] | composite z-score [9] | composite z-score [10] | composite z-score [11] | composite z-score [12] | composite z-score [13] | composite z-score [14] | composite z-score [15] | composite z-score [16] | z-score [17] | composite z-score [18] | composite z-score [19] | z-score [20] |
| --- | --- | --- | --- | --- | --- | --- | --- | --- | --- | --- | --- | --- | --- | --- | --- | --- | --- | --- | --- | --- |
| CCCCCN1CC=CC23O[C@@H]4/C=C\CCC(C)OC(=O)C4[C@H]2C(=O)N(CCO)[C@@H]3C1=O (stereo not given in full) | -1.09 | 0.547 (inactive) | -0.28 | -0.172 | 0.905 | 0.663 | 0.0877 | -0.106 | -1.79 | -0.773 | 1.31 | -0.85 | -0.081 | -2.44 | -0.869 | -1.2 | 0.33 | -0.853 | -0.564 | -0.967 (inactive) |
| [N-]=[N+]=NCc1ccccc1C[C@@]1(C(=O)NCc2ccccc2)N=C(c2ccc(OCCCO)cc2)O[C@@H]1c1ccccc1 | 0.825 | 0.109 (inactive) | 0.0562 | -0.0389 | 0.28 | 0.86 | -0.401 | 0.474 | -1.01 | 0.266 | 1.87 | 1.13 | 0.621 | 0.483 | 0.327 | -0.165 | 1.79 | -0.698 | 1 | -1.15 (inactive) |
| CC(=O)NCCCC[C@@H]1NC(=O)[C@@H]2C[C@H](C(=O)O)[C@H](c3cccc(OCCO)c3)N2C1=O | -1.33 | 0.274 (inactive) | -0.126 | -0.146 | 0.276 | 0.348 | 0.0927 | 1.34 | 1.31 | 1.15 | 2 | 1.07 | 0.341 | 0.041 | 1.35 | 1.73 | 1.2 | 1.42 | 0.795 | -1.16 (inactive) |
| C=CCC1(CC=C)C[C@H]2CO[C@H](c3ccc(OC)cc3)N2C1=O | -1.14 | -0.258 (inactive) | -0.154 | -0.155 | 0.448 | -0.348 | 0.157 | -0.082 | 1.3 | 0.0736 | 0.413 | -0.154 | -0.256 | -0.78 | 1.23 | 0.15 | 1.31 | 0.458 | 1.28 | -1.13 (inactive) |
| O=C1c2ccccc2[C@@]2(Cc3ccccc3N(CC(F)(F)F)C2=O)[C@H](c2ccc(CO)cc2)N1Cc1ccccc1C(F)(F)F | -1.22 | 0.112 (inactive) | -0.0647 | -0.159 | 0.272 | -0.229 | 0.134 | -0.142 | -2.04 | -1.83 | -1.58 | -2.19 | -0.795 | -1.47 | -2.04 | -0.882 | 0.972 | -1.87 | -1.69 | -0.903 (inactive) |
